From the supplement of paper PMC5499739
Whole data set: some 16,000 sequences, median “Z-score” near -0.37, cut for the highest 2% near 3.1. The sample as a whole holds a higher share of the highest values than the screen did.

tested on: RBM10 RRM1-ZnF-RRM2 (GST-tagged construct); assay: RNAcompete 7-mer binding Z-score; higher = stronger binding preference
In short: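 A designed pool of 241 399 RNAs, each up to 41 nt and transcribed from microarray-derived DNA templates, was used at 1.5 nmol with 20 pmol of GST-tagged RBM10 constructs. The mixture, in 1 ml Hepes pH 7.8 buffer with KCl, NaCl, glycerol, DTT, BSA and glutathione Sepharose beads, was held 30 min at 4°C and then washed four times for 2 min at 4°C. Bound RNA was read out by microarray hybridisation, and enrichment of each heptamer motif was scored as a one-sided Z-score over the probes carrying it.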

Sequence	RNAcompete 7-mer binding Z-score
GGGUGGG	4.11
UCUCCCA	-0.697
GUAAGGA	3.28
UCAUUCU	-0.752
AUGGAGU	2.24
AAAGGUC	1.46
GGGUUAG	4.04
UGCCACC	-0.759
AGAGGGA	2.16
CCUACGG	-0.446
CGCAAAC	-0.588
AGCGGGU	3.01
GAGGGGU	3.64
GUCCGCA	-0.672
CAAAGGU	1.62
AUGUAGA	0.243
CCGUUUU	-1.01
GUAGAGG	4.02
CACAAGA	-0.391
UGGGUAU	2.2
GCACGCG	-0.0598
UCAACGC	-0.584
GGGGUUA	3.07

Sequence	RNAcompete 7-mer binding Z-score
GAACAGA	0.745
GGUGGGG	4.34
GAUAUUG	0.283
GCUGGGG	2.46
GGGUCUG	0.993
UAUUCAA	-0.606
AAAGGUU	3.09
GGGAAUU	1.91
ACUUUGG	-0.351
ACGAUAC	-0.413
GUGGAGG	4.09
GUGGAGU	2.86
CGAGGUA	1.8
CGGUUAG	0.691
CAGGUGA	1.54
UUCCGGG	0.341
GAAUGGG	4.77
UAACUAC	-0.551
ACCCUCA	-0.846
ACCAGGU	0.399
CCGUCCA	-0.704
CACGUGC	-0.428
CUGGCGG	0.541

Sequence	RNAcompete 7-mer binding Z-score
GUUCUAC	-0.759
CCGGGUG	1.62
AGGGGAU	3.41
GGAAGGU	3.94
AAUGGAA	3.27
GGGGUAG	4.58
GGGUAGU	3.17
GAGGUGC	1.65
CGGCUGA	-0.0306
GCAAGGG	3.28
CUGCUCU	-0.923
AGCAACG	0.359
CCGGACC	-0.712
CUAGGGG	1.97
GGCCGGU	0.279
UGGGGCC	0.76
GAGGUGA	2.6
AGUAUAU	-0.351
UCCCCCU	-0.566
GUGUGGG	3.75
AAGGGGC	3.1
GAUAUGG	3.32
UCACAAU	-0.511

Sequence	RNAcompete 7-mer binding Z-score
GGGCGGG	3.52
UAAGCCA	-0.712
AUCACCU	-0.876
UUCGGGA	0.734
GGGUUGG	4.05
AAUUCAC	-0.643
AGAAGGU	3.67
GUGGUAG	2.26
AGGGGUC	1.76
UAUGGGA	2.76
CGAACGC	-0.256
AUGGGGG	3.84
GUAGGGU	4.48
AACACGU	-0.3
UAUUGCG	-0.278
AAAUGGC	1.42
AAGGUGU	2.26
CGGUGAG	1.64
GAGGGAG	3.04
GGUAUGA	1.89
GGGAGUA	2.34
CGCCUGG	-0.482
GGGUACA	3.39

Sequence	RNAcompete 7-mer binding Z-score
AGAGGGG	1.94
CGUUUGC	-0.766
AAAGCUC	-0.53
GUAGUGA	1.1
AGGAGGC	1.72
CAAAGGA	1.34
GAGAUGU	0.392
CCCCCCA	-0.38
CGGGGGA	2.53
CGUGGGU	2.43
ACGGGAC	2.19
CAGUGGG	2.93
CCGGGGG	1.4
CUUAAAC	-0.646
CGACGGG	2.14
GAUAUGA	0.643
UACUCUC	-0.734
UGUGGGC	1.83
UAAUGGG	2.89
AAAGGGG	4.22
GUGGGUU	2.54
UACACAU	-0.5
AUGACUA	-0.347

Sequence	RNAcompete 7-mer binding Z-score
GGAAUGU	1.58
AGGUGGA	3
UCGGAGU	0.257
GUGAGGC	1.86
UGGAGGG	4.26
GAUGAAC	0.385
GUGUAAG	1.28
GGUUUGU	0.811
GCGGGGC	2.5
AUAUUAG	0.0313
CAUCCCU	-0.69
AGCGCGC	-0.282
UGCACAU	-0.362
CCGAUCU	-0.938
GGGGAGU	2.86
GGGCAGG	3.39
AAAAGGU	2.52
AAUCGCU	-0.825
AGAUAAG	0.989
AUUCUCC	-0.679
AUAGUGG	1.69
GUUGAGU	0.57
GAUGGUA	2.46

Sequence	RNAcompete 7-mer binding Z-score
GGGAACG	3.86
CGUCUUU	-0.613
AGUGGAC	1.44
CGCUUUC	-0.77
AGGGAGU	3.13
GAUCGCU	-0.697
AGUUCAA	-0.311
AACAGGG	3.73
AGGCGUA	0.716
CCACUCG	-0.73
AGAGACC	-0.774
AGUGGCA	1.68
CAGGUAG	2.68
AUGCUAU	-0.65
UCUGAUC	-0.876
GGAGAGG	3.28
AAGAUGU	0.13
CCUAUAU	-0.799
UGAGGGC	2.22
UGGGGCA	3.52
UUGACGG	0.399
GGAUUGU	0.822
UAGGAGG	2.94

Sequence	RNAcompete 7-mer binding Z-score
GACAAGU	0.148
CCUUUCC	-0.887
CGAUUGG	0.825
GGAGGGG	4.18
GGGGUUG	3.23
CGAAAGG	1.98
GAGGGAU	3.31
GAUGAGG	3.6
ACUUUCU	-0.959
UCAAUGC	-0.533
GCACUAG	-0.0161
UUUGUCC	-0.85
CUAACCC	-0.766
CUUCCUU	-0.759
AUUGGGA	2.99
CGAACGG	1.41
GUCCACU	-0.653
ACUGCUA	-0.653
UCUAGCA	-0.712
GGGUAUC	2.16
GUAUGAA	0.355
AUGGAAG	3.16
AUGGGGC	2.6
